The values below come from PubChem BioAssay (NCATS).

Several values for one entry are separate records, joined by “and”; a condition that tells them apart may be missing. Equal entries are not always repeated. Values without a mark were called inactive. Records with an inconclusive call do not appear. Activity calls are given as the source filed them. Unless noted, calls come from the whole dose curve; as a rule, active = well fitted curve in the direction sought with a large enough effect; inconclusive = small, poorly fitted or top-dose-only effect, or another doubt; inactive = no such curve, though single readings can be large; an effect the other way counts as inactive or inconclusive. Non-standard residues stand in square brackets, D forms with d. Residues, ends and D or L forms follow the SMILES beside them. Orn = NCCC[C@H](N)C(=O)O

Experiment [1] is described as follows: Drug repurposing screens with cells derived from glioblastoma tumor samples (AID 1345199). For activity, negative = cell killing: % is set by controls: 0 for no effect and ±100 for the full control effect. Note: nearly all actives have a fitted effect of over 40% in size. Note: potency is the fitted concentration of half-maximal effect. To be noted: GBM patient neurospheres viability, ATP luminescence, 48 h. The method, boiled down:
(§1)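 Four patient lines of CD133+ GBM neurospheres were screened at several concentrations; hits were retested in those lines plus three slower-growing GBM lines, using 48-hour treatment and ATP-based viability.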

The test system of the next experiment is astro (control astrocytes). Described as above. To be noted: viability, ATP luminescence, 48 h; series mostly up to 45.9 µM. In outline: as §1
Experiment [2] addresses Nuclear receptor subfamily 1 group I member 2 (Rattus norvegicus) (UniProt Q9R1A7). As to the kind of experiment: qHTS assay for small molecule activators of the rat pregnane X receptor (rPXR) signaling pathway (AID 651751; call rule not given here; note: 0% is about no effect). The note with it: rPXR reporter cells, luciferase (One-Glo), 24 h. (In general: qHTS replaces the single test concentration by a dilution series.)
The nature of experiment [3]: qHTS assay for small molecule activators of the human pregnane X receptor (PXR) signaling pathway (AID 720659; call rule not given here; note: 0% is about no effect). The note with it: DPX-2 HepG2 CYP3A4-luciferase, 24 h; series mostly up to 92.3 µM.
Experiment [4] is described as follows: qHTS assay to identify inhibitors of the type 1 interferon - major histocompatibility complex class I in skeletal muscle: Counter screen cell viability and HiBit confirmation (AID 1347412). Note: % is set by controls: 0 for no effect and ±100 for the full control effect; nearly all actives have a fitted effect of over 60% in size. To be noted: iHSKM muscle cells + IFN-b, HiBiT or CellTiter-Glo, 24 h; Viability; at 45.9 µM (top of the series). The method, boiled down:
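Human myoblast knock-in line, 4.0 ng/ml IFN-beta stimulation, 24 h compound treatment. Endpoints: HiBiT lytic luminescence (HLA-B level) and CellTiter Glo (ATP). Dosing 12 concentrations, 3-fold steps, 46 uM highest final.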

[5] abbreviates: at 45.9 µM (top of the series), tumour line B.
[6] abbreviates: at 45.9 µM (top of the series), tumour line D.
[7] abbreviates: at 46.1 µM (top of the series), tumour line C.

Nuclear receptor subfamily 1 group I member 2 (Rattus norvegicus), sequence (Q9R1A7 whole entry, looked up): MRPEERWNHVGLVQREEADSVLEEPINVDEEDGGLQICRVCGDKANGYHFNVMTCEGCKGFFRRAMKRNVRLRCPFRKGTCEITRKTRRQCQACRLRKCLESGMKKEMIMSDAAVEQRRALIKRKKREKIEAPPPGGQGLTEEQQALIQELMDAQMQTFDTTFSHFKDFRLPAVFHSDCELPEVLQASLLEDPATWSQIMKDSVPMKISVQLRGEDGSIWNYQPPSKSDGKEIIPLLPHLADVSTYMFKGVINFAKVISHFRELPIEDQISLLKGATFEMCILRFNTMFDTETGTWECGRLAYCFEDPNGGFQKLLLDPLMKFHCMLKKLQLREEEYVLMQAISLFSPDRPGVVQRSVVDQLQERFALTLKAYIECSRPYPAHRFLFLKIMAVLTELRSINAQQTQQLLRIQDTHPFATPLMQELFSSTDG

On to `CC(C)=O`, for which the activity, negative = cell killing in experiment [1] (setting [5]) is -1.76%; in experiment [1] (setting [6]), -10.6%; in experiment [1] (setting [7]) it was -8.82%. The Potency entry in the experiment with astro is “inactive”. Further, the max response in experiment [2] is 2.78%. Further, in experiment [3], the molecule was called inactive.

On to `Cc1ccccc1`, for which the figures for the activity, negative = cell killing in experiment [1] (setting [5]), in experiment [1] (setting [6]) and in experiment [1] (setting [7]) were 6.08%, -15.8% and 2.61%, respectively. In addition, in the experiment on astro, the Potency entry is “inactive”. Also, in experiment [2], the max response is -1.25% and 0.145%. Moreover, the molecule was called inactive in experiment [3].

For `CCNC(=O)[C@@H]1CCCN1C(=O)[C@H](CCCN=C(N)N)NC(=O)[C@H](CC(C)C)NC(=O)[C@@H](Cc1c[nH]c2ccccc12)NC(=O)[C@H](Cc1ccc(O)cc1)NC(=O)[C@H](CO)NC(=O)[C@H](Cc1c[nH]c2ccccc12)NC(=O)[C@H](Cc1cnc[nH]1)NC(=O)[C@@H]1CCC(=O)N1`, in the experiment on astro, the Potency was 8.91 µM (active).

Regarding `Cc1cc(CC(C)CC(C)(C)C)n(O)c(=O)c1` (configuration not stated) (tested in a mixture with another compound), the Potency in the experiment with astro is 20 µM (active).

Regarding `COc1cc([C@@H]2c3cc4c(cc3[C@@H](O[C@@H]3O[C@@H]5CO[C@@H](C)O[C@H]5[C@H](O)[C@H]3O)[C@H]3COC(=O)[C@H]23)OCO4)cc(OC)c1O`, the activity, negative = cell killing was -20.4% in experiment [1] (setting [6]) and -16.4% in experiment [1] (setting [7]). Besides, in the experiment on astro, the Potency entry was “inactive”.

Regarding `O=CCCCC=O`, the activity, negative = cell killing was -2.9% in experiment [1] (setting [5]), -3.77% in experiment [1] (setting [6]) and -3.46% in experiment [1] (setting [7]). Besides, in the experiment on astro, the Potency entry is “inactive”. For the same molecule, the max response in experiment [2] is 2.91%. Also, the result in experiment [3] was inactive.

For `C#C[C@]1(O)CC[C@H]2[C@@H]3CCC4=CCCC[C@@H]4[C@H]3C(=C)C[C@@]21CC`, in the experiment with astro, the Potency is 35.5 µM (active).

On to `CO/N=C(\C(=O)N[C@@H]1C(=O)N2C(C(=O)O)=C(CSc3cnns3)CS[C@H]12)c1csc(N)n1`, for which the figures for the activity, negative = cell killing in experiment [1] (setting [5]) and in experiment [1] (setting [6]) were -0.235% and 11.9%, respectively. Moreover, the Potency entry with astro was “inactive”.

With `COc1cc2c(cc1O)CCN[C@]21CS[C@@H]2c3c(OC(C)=O)c(C)c4c(c3[C@H](COC1=O)N1[C@@H]2[C@H]2c3c(cc(C)c(OC)c3O)C[C@@H]([C@@H]1O)N2C)OCO4`, in the experiment on astro, the Potency was 8.91 µM (active) and 14.1 µM (active).

For the molecule `CCCCC(=O)OCC(=O)[C@]1(O)Cc2c(O)c3c(c(O)c2[C@@H](O[C@H]2C[C@H](NC(=O)C(F)(F)F)[C@H](O)[C@H](C)O2)C1)C(=O)c1c(OC)cccc1C3=O`, the Potency with astro was 2.24 µM (active).

`Cc1cc(/C=C/c2ccc3cc(N(C)C)ccc3[n+]2C)c(C)n1-c1ccccc1`: in experiment [1] (at 20 µM (top of the series), tumour line C), the activity, negative = cell killing is -11.8%. Moreover, the Potency in the experiment on astro is 11.2 µM (active).

With `O=C1C(=O)c2ncccc2-c2cccnc21`, the Potency in the experiment with astro was 0.562 µM (active).

Consider `CCN(CC)CCOc1ccc(-c2nc3cc(Cl)ccc3s2)cc1`, for which the Potency with astro was 20 µM (active).

As for `COC(C(=O)C(O)C(C)O)C1Cc2cc3cc(OC4CC(OC5CC(O)C(O)C(C)O5)C(O)C(C)O4)c(C)c(O)c3c(O)c2C(=O)C1OC1CC(OC2CC(OC3CC(C)(O)C(O)C(C)O3)C(O)C(C)O2)C(O)C(C)O1` (configuration not stated), the Potency in the experiment on astro was 0.355 µM (active).

Turning to `CCCCCCCCCCCC[n+]1ccc2ccccc2c1`, in the experiment on astro, the Potency is 5.01 µM (active).

In the case of `CCOc1ccc(N=Nc2ccc(N)cc2N)cc1`, the Potency in the experiment on astro is 2.51 µM (active).

`COc1cc(-c2ccc(-[n+]3nc(-c4ccccc4)nn3-c3ccc([N+](=O)[O-])cc3)c(OC)c2)ccc1-[n+]1nc(-c2ccccc2)nn1-c1ccc([N+](=O)[O-])cc1`: in the experiment on astro, the Potency is 3.55 µM (active).

For `CCCCC(CC)COC(=O)CC(C(=O)OCC(CC)CCCC)S(=O)(=O)O` (configuration not stated), the activity, negative = cell killing is 1.3% in experiment [1] (setting [5]); -17.3% and -22.7% in experiment [1] (at 46 µM (top of the series), tumour line A); -38.9% in experiment [1] (setting [7]). In the experiment on astro, the Potency entry is “inactive”. Moreover, in experiment [2], the max response is 6.97%.

For the molecule `CCCCC/C=C\C/C=C\CCCCCCCC(=O)O`, the activity, negative = cell killing in experiment [1] (setting [5]) is -6.32%; in experiment [1] (setting [6]) it was -10.3%; in experiment [1] (setting [7]), 11.8%. For the same molecule, the Potency entry in the experiment on astro is “inactive”. For the same molecule, the max response in experiment [2] was 6.19% and -3.59%. Further, the molecule was classed as inactive in experiment [3].

Consider `CO[C@H](C(=O)[C@@H](O)[C@@H](C)O)C1Cc2cc3cc(O[C@H]4C[C@@H](O[C@H]5C[C@@H](O)[C@H](O)[C@@H](C)O5)[C@@H](O)[C@@H](C)O4)c(C)c(O)c3c(O)c2C(=O)[C@H]1O[C@H]1C[C@@H](O[C@H]2C[C@@H](O[C@H]3C[C@](C)(O)[C@H](O)[C@@H](C)O3)[C@H](O)[C@@H](C)O2)[C@H](O)[C@@H](C)O1` (some centres not stated), for which the Potency with astro was 0.112 µM (active).

Turning to `C[C@@H]1CCN(C(=O)CC#N)C[C@@H]1N(C)c1ncnc2[nH]ccc12`, the activity change, negative = inhibition in experiment [4] is -5.51%.

Regarding `CC(C)C[C@@H]1NC(=O)[C@H](CCCN)NC(=O)[C@H](C(C)C)NC(=O)[C@@H]2CCCN2C(=O)[C@@H](Cc2ccccc2)NC(=O)[C@H](CC(C)C)NC(=O)[C@H](CCCN)NC(=O)[C@H](C(C)C)NC(=O)[C@@H]2CCCN2C(=O)[C@@H](Cc2ccccc2)NC1=O` (cyclo(V[Orn]L[dF]PV[Orn]L[dF]P)), the Potency in the experiment on astro was 3.98 µM (active).

On to `O=S(=O)(O)c1cc(O)c2c(N=Nc3ccc(Nc4ccccc4)c4c(S(=O)(=O)O)cccc34)cc(S(=O)(=O)O)cc2c1`, for which the Potency in the experiment with astro was 14.1 µM (active).
